# Data reported in PubChem BioAssay (Tox21).
# Where “and” joins values, the source holds several entries; their conditions need not be identical. Identical values can stand only once. Inconclusive results are not listed. Unmarked numbers belong to inactive results. Calls of active or inactive are those of the source. Calls come from the whole dose curve; as a rule, active = well fitted inhibition curve with a large enough effect in the repeat runs; inconclusive = weak or mixed curves; inactive = no such curve, though single readings can be large or run the other way.
# Target: Cytochrome P450 2C19 (Homo sapiens) (UniProt P33261)
# Sequence (P33261 whole entry, looked up): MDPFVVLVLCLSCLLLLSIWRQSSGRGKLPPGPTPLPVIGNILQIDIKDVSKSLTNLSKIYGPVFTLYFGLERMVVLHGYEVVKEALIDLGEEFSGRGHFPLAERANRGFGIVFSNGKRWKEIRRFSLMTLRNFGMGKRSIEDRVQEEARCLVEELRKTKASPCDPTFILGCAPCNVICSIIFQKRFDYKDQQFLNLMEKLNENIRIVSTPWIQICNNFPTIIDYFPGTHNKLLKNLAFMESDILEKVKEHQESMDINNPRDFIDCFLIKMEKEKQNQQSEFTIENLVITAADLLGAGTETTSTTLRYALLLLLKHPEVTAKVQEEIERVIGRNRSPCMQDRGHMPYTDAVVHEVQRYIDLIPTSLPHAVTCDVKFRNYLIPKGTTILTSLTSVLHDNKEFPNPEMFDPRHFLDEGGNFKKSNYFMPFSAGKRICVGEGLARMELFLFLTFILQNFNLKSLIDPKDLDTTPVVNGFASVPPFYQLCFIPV
# Experiment: Cytochrome P450 Family 2 Subfamily C Member 19 (CYP2C19) small molecule antagonists: luciferase reporter qHTS assay (AID 1671197); note: nearly all actives have a fitted effect of over 65% in size
# Conditions: P450-Glo CYP2C19 enzyme, luciferin luminescence, 1 h; series mostly up to 115 µM; activity change, negative = inhibition: at the top concentration
# Outline: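 P450-Glo CYP2C19 screening system; proluciferin substrate; DMSO compound stocks; 10 min RT preincubation; NADPH regeneration, 1 h at 37C; luciferin detection reagent, 20 min RT; luminescence as RLU.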
# % is set by controls: 0 for no effect and ±100 for the full control effect; potency is the fitted concentration of half-maximal effect.
SMILES,Potency,"activity change, negative = inhibition"
CC(C)c1cccc(C(C)C)c1N1C(=O)c2ccc(O)cc2C1=O,39.9 µM (active),–
CCCCCCCC/C=C/CCCOC(C)=O,31.7 µM (active),–
CCOC(=O)CC(C)O (stereo unspecified),–,-4.46%
CCCCCCC(C)OC(=O)COc1nc(F)c(Cl)c(N)c1Cl (stereo unspecified),4.48 µM (active),–
CCc1ccc(O)c(C(C)(C)C)c1,17.8 µM (active),–
CN1CCN(C2Cc3ccccc3Sc3ccc(Cl)cc32)CC1 (stereo unspecified),11 µM (active),–
CCCCCCCC(OC)OC,–,-11.1% [at 52.9 µM]
CCCCCCCCCCCCCCNCCO,–,0.682% [at 52.9 µM]
COc1ccc(C#N)cc1,–,-6.42%
CCN=C1C=CC(=C(c2ccc(N(CC)CC)cc2)c2ccc(N(CC)CC)cc2)c2ccccc21,17.7 µM (active),–
Cn1cnc2ncnc(N)c21,–,-3.7% [at 52.9 µM]
COc1cc(C=C2CCC/C(=C\c3ccc(O)c(OC)c3)C2=O)ccc1O,24.5 µM (active),–
CN(C)CCCN1c2ccccc2Sc2ccc(C(F)(F)F)cc21,4.36 µM (active),–
CC(=O)C=O,–,-5.73%
COc1ccc(-n2nc(CCC(=O)N(C)O)cc2-c2ccc(Cl)cc2)cc1,8.71 µM (active),–
CC(C)(c1cc(Br)c(OCCO)c(Br)c1)c1cc(Br)c(OCCO)c(Br)c1,6.94 µM (active),–

SMILES,Potency,"activity change, negative = inhibition"
C/C=C/C(=O)Oc1c(CCCCCC(C)C)cc([N+](=O)[O-])cc1[N+](=O)[O-],35.6 µM (active),–
O=C(O)CC(=O)O,–,-16.5%
Cc1c(C)n(Cc2ccccc2)c2ccc(C(=O)OCCN(C)C)cc12,15.5 µM (active),–
CCOC(=O)C1=C(C)NC(C)=C(C(=O)OCC)C1c1ccccc1/C=C/C(=O)OC(C)(C)C,4.9 µM (active),–
COc1ccccc1C=O,–,10.3%
Cc1cccc(C)n1,–,16.7%
CC(=O)OC(OC(C)=O)c1ccc([N+](=O)[O-])o1,16.2 µM (active),–
CSc1ccc2c(c1)N(CCC1CCCCN1C)c1ccccc1S2 (stereo unspecified),17.8 µM (active) and 21.9 µM (active),–
Oc1cc2ccccc2cc1O,39.9 µM (active),–
CC(NCCC(c1ccccc1)c1ccccc1)c1ccccc1 (stereo unspecified),4.36 µM (active),–
C/C=C/c1ccc(OC)c(OC)c1,71 µM (active),–
CCCCCCCCCCOCC(O)CN (stereo unspecified),6.92 µM (active),–
CCN(CC)CCOC(=O)C1(C2CCCCC2)CCCCC1,–,-24.1% [at 52.9 µM]
CCCCCCCOC(=O)c1ccc(O)cc1,7.1 µM (active) and 20 µM (active),–
CC(C(O)c1ccccc1)N(C)CCOC(c1ccccc1)c1ccccc1 (stereo unspecified),7.76 µM (active),–
